Data: paper PMC7862700, “An all-to-all approach to the identification of sequence-specific readers for epigenetic DNA modifications on cytosine”

How the values were obtained:
Assay in all cases: DAPPL (digital affinity profiling via proximity ligation, sequencing); 10 mM Tris-HCl pH 7.5, 50 mM NaCl, 1 mM DTT, 4% glycerol, room temperature, 30 min; GST-TFs on glutathione beads, 16-mer random dsDNA library, 0.1% formaldehyde crosslink after washing; high values mean tight binding
Details in all cases: protein: recombinant; tags: N-terminal GST; dsDNA, one strand shown
ERF = target: T1, ERF (Homo sapiens, UniProt P50548 1-548)
T1 sequence: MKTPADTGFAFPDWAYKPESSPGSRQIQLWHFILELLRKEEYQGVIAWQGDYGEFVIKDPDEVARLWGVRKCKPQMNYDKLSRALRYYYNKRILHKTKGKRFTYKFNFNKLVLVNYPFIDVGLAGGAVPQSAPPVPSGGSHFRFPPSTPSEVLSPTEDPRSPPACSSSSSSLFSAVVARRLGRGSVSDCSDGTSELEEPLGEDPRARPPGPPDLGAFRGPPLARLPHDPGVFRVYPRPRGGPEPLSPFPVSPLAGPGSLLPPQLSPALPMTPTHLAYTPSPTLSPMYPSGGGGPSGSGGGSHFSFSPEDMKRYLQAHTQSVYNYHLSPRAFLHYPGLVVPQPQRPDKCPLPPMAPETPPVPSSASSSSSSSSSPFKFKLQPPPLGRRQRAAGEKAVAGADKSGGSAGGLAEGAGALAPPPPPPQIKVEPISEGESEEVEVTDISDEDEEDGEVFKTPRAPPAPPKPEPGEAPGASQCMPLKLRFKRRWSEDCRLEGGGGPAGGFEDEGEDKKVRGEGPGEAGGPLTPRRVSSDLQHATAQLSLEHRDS
In short: (§1)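 Pools of DNA-barcoded human transcription factors, expressed in yeast as GST fusions on glutathione beads and combined with a tag-only sample, were incubated with 200 nmole of a 16-mer random double-stranded DNA library. Incubation took 30 min at room temperature in Tris/NaCl/DTT/glycerol buffer and was followed by washing, 0.1% formaldehyde crosslinking, proximity ligation (BsaI/T4 ligase, 1 h, 37 °C), PCR amplification and sequencing on an Illumina NextSeq500. Binding signal is the ratio of a hexamer's read frequency for a factor to its frequency for the tag-only sample.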

ETV3L = target: T2, ETV3L (Homo sapiens, UniProt Q6ZN32 1-361)
T2 sequence: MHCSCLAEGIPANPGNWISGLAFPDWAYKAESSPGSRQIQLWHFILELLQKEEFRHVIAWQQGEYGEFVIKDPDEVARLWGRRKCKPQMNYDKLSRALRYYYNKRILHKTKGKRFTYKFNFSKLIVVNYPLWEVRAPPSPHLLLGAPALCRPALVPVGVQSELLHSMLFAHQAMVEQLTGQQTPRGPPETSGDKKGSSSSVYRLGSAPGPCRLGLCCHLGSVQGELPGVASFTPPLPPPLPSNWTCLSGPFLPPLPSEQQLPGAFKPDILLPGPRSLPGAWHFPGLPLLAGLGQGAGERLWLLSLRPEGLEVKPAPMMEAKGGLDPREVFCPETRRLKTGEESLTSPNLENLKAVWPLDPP
In short: as §1

ETS2 = target: T3, ETS2 (Homo sapiens, UniProt P15036 1-469)
T3 sequence: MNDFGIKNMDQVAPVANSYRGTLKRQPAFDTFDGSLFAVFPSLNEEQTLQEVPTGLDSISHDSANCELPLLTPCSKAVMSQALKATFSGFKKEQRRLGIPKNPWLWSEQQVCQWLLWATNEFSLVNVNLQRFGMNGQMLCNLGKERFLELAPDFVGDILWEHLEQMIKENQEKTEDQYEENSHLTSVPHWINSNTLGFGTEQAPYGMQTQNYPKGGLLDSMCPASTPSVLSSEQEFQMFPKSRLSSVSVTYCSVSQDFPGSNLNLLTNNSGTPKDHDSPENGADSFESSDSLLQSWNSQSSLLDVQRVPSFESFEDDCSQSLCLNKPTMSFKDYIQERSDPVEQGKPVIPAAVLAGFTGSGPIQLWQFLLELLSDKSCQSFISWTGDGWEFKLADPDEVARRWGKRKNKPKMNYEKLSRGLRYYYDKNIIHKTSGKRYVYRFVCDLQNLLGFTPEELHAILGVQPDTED
In short: as §1

SPDEF = target: T4, SPDEF (Homo sapiens, UniProt O95238 1-335)
T4 sequence: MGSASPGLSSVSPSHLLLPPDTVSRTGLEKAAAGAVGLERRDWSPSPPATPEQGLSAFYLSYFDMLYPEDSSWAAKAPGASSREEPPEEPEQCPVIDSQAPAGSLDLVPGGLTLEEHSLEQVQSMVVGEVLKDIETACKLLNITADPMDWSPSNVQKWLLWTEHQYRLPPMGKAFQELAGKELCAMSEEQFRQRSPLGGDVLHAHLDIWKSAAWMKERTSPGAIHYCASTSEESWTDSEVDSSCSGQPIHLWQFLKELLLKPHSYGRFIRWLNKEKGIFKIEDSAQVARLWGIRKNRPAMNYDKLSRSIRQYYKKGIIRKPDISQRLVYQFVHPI
In short: as §1

ETV7 = target: T5, ETV7 (Homo sapiens, UniProt Q9Y603 1-341)
T5 sequence: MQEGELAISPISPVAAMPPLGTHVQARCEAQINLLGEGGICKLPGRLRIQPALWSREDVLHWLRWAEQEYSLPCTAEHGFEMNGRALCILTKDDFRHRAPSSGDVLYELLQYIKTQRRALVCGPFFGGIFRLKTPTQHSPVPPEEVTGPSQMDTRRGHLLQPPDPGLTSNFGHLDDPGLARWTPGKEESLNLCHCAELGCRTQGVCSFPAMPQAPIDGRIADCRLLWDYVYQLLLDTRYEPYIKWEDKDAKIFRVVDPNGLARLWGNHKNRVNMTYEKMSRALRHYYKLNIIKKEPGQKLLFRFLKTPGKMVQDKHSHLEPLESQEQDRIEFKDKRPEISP
In short: as §1

ELF5 = target: T6, ELF5 (Homo sapiens, UniProt Q9UKW6-2 1-255)
T6 sequence: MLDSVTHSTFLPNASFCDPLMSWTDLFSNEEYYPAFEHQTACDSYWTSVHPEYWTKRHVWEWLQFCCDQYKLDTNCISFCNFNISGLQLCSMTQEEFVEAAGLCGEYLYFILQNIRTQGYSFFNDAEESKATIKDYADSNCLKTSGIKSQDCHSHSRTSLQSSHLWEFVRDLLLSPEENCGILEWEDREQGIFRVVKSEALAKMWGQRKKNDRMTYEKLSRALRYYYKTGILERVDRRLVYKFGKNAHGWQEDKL
In short: as §1

ETV3 = target: T7, ETV3 (Homo sapiens, UniProt P41162-2 1-143)
T7 sequence: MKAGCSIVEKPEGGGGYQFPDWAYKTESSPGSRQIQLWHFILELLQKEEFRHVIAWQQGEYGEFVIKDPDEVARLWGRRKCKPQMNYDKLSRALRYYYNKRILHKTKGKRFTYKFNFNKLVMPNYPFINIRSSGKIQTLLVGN
In short: as §1

ETV6 = ETV6 (Homo sapiens, UniProt P41212 1-452)
In short: as §1

ETV6, sequence (P41212 whole entry): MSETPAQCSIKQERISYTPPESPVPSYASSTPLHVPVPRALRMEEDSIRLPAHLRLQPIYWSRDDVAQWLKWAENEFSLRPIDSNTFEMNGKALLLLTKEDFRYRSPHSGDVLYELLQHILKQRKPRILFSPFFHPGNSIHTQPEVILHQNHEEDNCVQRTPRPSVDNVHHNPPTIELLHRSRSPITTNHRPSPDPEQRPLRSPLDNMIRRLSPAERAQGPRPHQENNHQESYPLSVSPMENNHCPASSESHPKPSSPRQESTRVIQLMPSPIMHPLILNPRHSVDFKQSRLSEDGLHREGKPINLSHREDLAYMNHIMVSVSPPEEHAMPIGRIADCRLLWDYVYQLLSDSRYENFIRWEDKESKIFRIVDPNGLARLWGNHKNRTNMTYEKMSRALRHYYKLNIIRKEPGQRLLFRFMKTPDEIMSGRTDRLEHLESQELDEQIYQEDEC

Sequence	binding signal (ERF)	binding signal (ETV3L)	binding signal (ETS2)	binding signal (SPDEF)	binding signal (ETV7)	binding signal (ELF5)	binding signal (ETV3)	binding signal (ETV6)
ATTACC	1.18 fold enrichment (6-mer frequency, TF over GST control)	1.2 fold enrichment (6-mer frequency, TF over GST control)	1.27 fold enrichment (6-mer frequency, TF over GST control)	1.18 fold enrichment (6-mer frequency, TF over GST control)	1.28 fold enrichment (6-mer frequency, TF over GST control)	1.32 fold enrichment (6-mer frequency, TF over GST control)	1.31 fold enrichment (6-mer frequency, TF over GST control)	1.33 fold enrichment (6-mer frequency, TF over GST control)
CATTTG	1.4 fold enrichment (6-mer frequency, TF over GST control)	1.25 fold enrichment (6-mer frequency, TF over GST control)	1.31 fold enrichment (6-mer frequency, TF over GST control)	1.25 fold enrichment (6-mer frequency, TF over GST control)	1.3 fold enrichment (6-mer frequency, TF over GST control)	1.18 fold enrichment (6-mer frequency, TF over GST control)	1.25 fold enrichment (6-mer frequency, TF over GST control)	1.21 fold enrichment (6-mer frequency, TF over GST control)
GTTTCT	1.24 fold enrichment (6-mer frequency, TF over GST control)	1.33 fold enrichment (6-mer frequency, TF over GST control)	1.28 fold enrichment (6-mer frequency, TF over GST control)	1.21 fold enrichment (6-mer frequency, TF over GST control)	1.38 fold enrichment (6-mer frequency, TF over GST control)	1.31 fold enrichment (6-mer frequency, TF over GST control)	1.24 fold enrichment (6-mer frequency, TF over GST control)	1.28 fold enrichment (6-mer frequency, TF over GST control)
TACACC	1.21 fold enrichment (6-mer frequency, TF over GST control)	1.17 fold enrichment (6-mer frequency, TF over GST control)	1.1 fold enrichment (6-mer frequency, TF over GST control)	1.24 fold enrichment (6-mer frequency, TF over GST control)	1.13 fold enrichment (6-mer frequency, TF over GST control)	1.18 fold enrichment (6-mer frequency, TF over GST control)	1.18 fold enrichment (6-mer frequency, TF over GST control)	1.15 fold enrichment (6-mer frequency, TF over GST control)
ATGTTA	1.21 fold enrichment (6-mer frequency, TF over GST control)	1.2 fold enrichment (6-mer frequency, TF over GST control)	1.24 fold enrichment (6-mer frequency, TF over GST control)	1.26 fold enrichment (6-mer frequency, TF over GST control)	1.23 fold enrichment (6-mer frequency, TF over GST control)	1.21 fold enrichment (6-mer frequency, TF over GST control)	1.23 fold enrichment (6-mer frequency, TF over GST control)	1.28 fold enrichment (6-mer frequency, TF over GST control)
CTACCT	1.74 fold enrichment (6-mer frequency, TF over GST control)	1.53 fold enrichment (6-mer frequency, TF over GST control)	1.45 fold enrichment (6-mer frequency, TF over GST control)	1.45 fold enrichment (6-mer frequency, TF over GST control)	1.22 fold enrichment (6-mer frequency, TF over GST control)	1.59 fold enrichment (6-mer frequency, TF over GST control)	1.44 fold enrichment (6-mer frequency, TF over GST control)	1.51 fold enrichment (6-mer frequency, TF over GST control)
ACGCTA	1.2 fold enrichment (6-mer frequency, TF over GST control)	1.12 fold enrichment (6-mer frequency, TF over GST control)	1.01 fold enrichment (6-mer frequency, TF over GST control)	1.15 fold enrichment (6-mer frequency, TF over GST control)	1.17 fold enrichment (6-mer frequency, TF over GST control)	1.12 fold enrichment (6-mer frequency, TF over GST control)	1.21 fold enrichment (6-mer frequency, TF over GST control)	1.08 fold enrichment (6-mer frequency, TF over GST control)
TAGCCC	1.18 fold enrichment (6-mer frequency, TF over GST control)	1.11 fold enrichment (6-mer frequency, TF over GST control)	1.14 fold enrichment (6-mer frequency, TF over GST control)	1.3 fold enrichment (6-mer frequency, TF over GST control)	1.05 fold enrichment (6-mer frequency, TF over GST control)	1.07 fold enrichment (6-mer frequency, TF over GST control)	1.24 fold enrichment (6-mer frequency, TF over GST control)	1.04 fold enrichment (6-mer frequency, TF over GST control)
ACATAT	1.34 fold enrichment (6-mer frequency, TF over GST control)	1.29 fold enrichment (6-mer frequency, TF over GST control)	1.27 fold enrichment (6-mer frequency, TF over GST control)	1.38 fold enrichment (6-mer frequency, TF over GST control)	1.37 fold enrichment (6-mer frequency, TF over GST control)	1.2 fold enrichment (6-mer frequency, TF over GST control)	1.28 fold enrichment (6-mer frequency, TF over GST control)	1.21 fold enrichment (6-mer frequency, TF over GST control)
CCAAAA	1.16 fold enrichment (6-mer frequency, TF over GST control)	1.1 fold enrichment (6-mer frequency, TF over GST control)	1.11 fold enrichment (6-mer frequency, TF over GST control)	1.11 fold enrichment (6-mer frequency, TF over GST control)	1.11 fold enrichment (6-mer frequency, TF over GST control)	1.11 fold enrichment (6-mer frequency, TF over GST control)	1.15 fold enrichment (6-mer frequency, TF over GST control)	1.2 fold enrichment (6-mer frequency, TF over GST control)
ATGCTA	1.26 fold enrichment (6-mer frequency, TF over GST control)	1.37 fold enrichment (6-mer frequency, TF over GST control)	1.25 fold enrichment (6-mer frequency, TF over GST control)	1.23 fold enrichment (6-mer frequency, TF over GST control)	1.3 fold enrichment (6-mer frequency, TF over GST control)	1.28 fold enrichment (6-mer frequency, TF over GST control)	1.28 fold enrichment (6-mer frequency, TF over GST control)	1.27 fold enrichment (6-mer frequency, TF over GST control)
AACTGG	1.18 fold enrichment (6-mer frequency, TF over GST control)	1.23 fold enrichment (6-mer frequency, TF over GST control)	1.3 fold enrichment (6-mer frequency, TF over GST control)	1.23 fold enrichment (6-mer frequency, TF over GST control)	1.23 fold enrichment (6-mer frequency, TF over GST control)	1.26 fold enrichment (6-mer frequency, TF over GST control)	1.29 fold enrichment (6-mer frequency, TF over GST control)	1.31 fold enrichment (6-mer frequency, TF over GST control)
ATCACC	1.13 fold enrichment (6-mer frequency, TF over GST control)	1.17 fold enrichment (6-mer frequency, TF over GST control)	1.05 fold enrichment (6-mer frequency, TF over GST control)	1.12 fold enrichment (6-mer frequency, TF over GST control)	1 fold enrichment (6-mer frequency, TF over GST control)	1.01 fold enrichment (6-mer frequency, TF over GST control)	1.12 fold enrichment (6-mer frequency, TF over GST control)	1.06 fold enrichment (6-mer frequency, TF over GST control)
TATACG	1.39 fold enrichment (6-mer frequency, TF over GST control)	1.15 fold enrichment (6-mer frequency, TF over GST control)	1.37 fold enrichment (6-mer frequency, TF over GST control)	1.39 fold enrichment (6-mer frequency, TF over GST control)	1.39 fold enrichment (6-mer frequency, TF over GST control)	1.35 fold enrichment (6-mer frequency, TF over GST control)	1.3 fold enrichment (6-mer frequency, TF over GST control)	1.23 fold enrichment (6-mer frequency, TF over GST control)
ATGGCA	1.23 fold enrichment (6-mer frequency, TF over GST control)	1.2 fold enrichment (6-mer frequency, TF over GST control)	1.15 fold enrichment (6-mer frequency, TF over GST control)	1.1 fold enrichment (6-mer frequency, TF over GST control)	1.24 fold enrichment (6-mer frequency, TF over GST control)	1.26 fold enrichment (6-mer frequency, TF over GST control)	1.3 fold enrichment (6-mer frequency, TF over GST control)	1.28 fold enrichment (6-mer frequency, TF over GST control)
